Source: PubChem BioAssay (National Center for Advancing Translational Sciences (NCATS))
Pf growth 96h: Primary qHTS for delayed death inhibitors of the malarial parasite plastid, 96 hour incubation; P. falciparum luciferase reporter growth, 96 h; Potency, µM (highest dose often 28.7 µM), inactives show top-dose activity change, negative = inhibition, actives largely listed as inhibitors; hit rate 6.9% among 320,000; further: on the % scale 0 is the no-effect control and ±100 the full control effect
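Compounds incubated with erythrocytes infected by luciferase-expressing P. falciparum (2% hematocrit, 0.05% parasitemia final) for 96 hours, 37 C in 5% CO2. Growth inhibition scored as decreased luciferase luminescence.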
SARS PLpro yeast: qHTS of Yeast-based Assay for SARS-CoV PLP | S. cerevisiae expressing SARS-CoV PLpro, growth rescue | Potency, µM (series often up to 32.9 µM), without a hit: top-dose activity, positive = growth rescue, usual class: activators | hit rate 0.19% among 330,000; calls by dose curve; further: 0% is about no effect; nearly all actives have a fitted effect of over 55% in size
Pf growth 48h: Primary qHTS for delayed death inhibitors of the malarial parasite plastid, 48 hour incubation; P. falciparum luciferase growth in erythrocytes, 48 h; Potency, µM (titrated, usually from 28.7 µM), for inactives: top-dose activity change, negative = inhibition, usual class: inhibitors; hit rate 5.9% among 310,000; further: on the % scale 0 is the no-effect control and ±100 the full control effect
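A one-generation exposure of luciferase-tagged malaria parasites in RPMI 1640/Albumax erythrocyte culture, 37 C and 5% CO2. Inhibition is inferred from decreased luminescence after adding detection reagent.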
AMA1 RON2 block: qHTS for Inhibitors of AMA1-RON; Towards Development of Antimalarial Drug Lead: Primary Screen; AID 720542, 2013; AlphaScreen AMA1-biotinylated RON2 peptide binding; Potency, µM (highest dose often 58.2 µM), inactives show at the top dose activity change, negative = inhibition, actives largely listed as inhibitors; Plasmodium falciparum AMA1 (3D7) - RON2 peptide interaction; hit rate 0.2% among 360,000;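 further: 0% = vehicle wells and -100% = peptide control; nearly all actives have a fitted effect of over 45% in size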
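AMA1 (3D7) with his tag at 25 nM final met compounds first, then biotinylated RON2 peptide at 25 nM; detection used donor plus acceptor beads, 10 µg/mL apiece, read by AlphaScreen after 30 min at room temperature.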
HCV inhibitor: qHTS Assay for Inhibitors of Hepatitis C Virus (HCV); Huh7.5.1 HCVcc-Cre infection, luciferase reporter, 44 h; Potency, µM (highest dose often 41.8 µM), for the others: at the highest dose activity change, negative = inhibition, hits mostly inhibitors; hit rate 3.4% among 340,000; further: on the % scale 0 is the no-effect control and ±100 the full control effect
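Compounds are dispensed onto cells plated 4 h earlier at 1,000 per well, with HCVcc-Cre virus (about 0.5 moi) added next. Following 44 h of culture, luminescent signal is measured for 15 sec after 15 min with substrate at room temperature.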
NS1 inh: qHTS Assay for Inhibitors of Influenza NS1 Protein Function; Potency, µM (top dose mostly 46.1 µM), without a hit: top-dose activity, positive = more growth; hit rate 0.4% among 270,000; AID 2326, 2010; calls by dose curve; further: actives are rising curves; nearly all actives have a fitted effect of over 50% in size
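S. cerevisiae expressing influenza A NS1, grown in glucose, washed, then diluted 1:100 into pH 6.0 -URA galactose medium with 23 nl compound. Growth recovery read as OD600; NS1-free strain serves as control.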
Starred values were filed as active, the others as inactive; [ ] = another dose, or the depositor's remark. This is a sample that favours compounds with a hit; in the whole collection about 12% have one here. Unless noted, the call rests on the fitted dose curve; in most records, active means well fitted curve in the direction sought with a large enough effect; inconclusive means small, poorly fitted or top-dose-only effect, or another doubt; inactive means no such curve, though single readings can be large; an effect the other way counts as inactive or inconclusive. Potency means the concentration at half of the fitted maximal effect.

CCN(Cc1ccncc1)C(=O)c1cc(COc2c(F)cccc2F)on1 was read as Pf growth 96h 10µM*, SARS PLpro yeast 0%, Pf growth 48h 5%, AMA1 RON2 block -2%, HCV inhibitor -4% and NS1 inh -12%.
Oc1cccc(/C=N/n2c(C3CCCCC3)n[nH]c2=S)c1 was read as Pf growth 96h 13%, SARS PLpro yeast 2%, Pf growth 48h 33%, AMA1 RON2 block 111%, HCV inhibitor 2.2µM* and NS1 inh -9%.
For Cn1cc(C(F)(F)F)nc1-c1ccc(OCC(O)CNCCOc2ccc(O)c(C(N)=O)c2)cc1 (stereo not drawn) the results were Pf growth 96h inconclusive, SARS PLpro yeast 2%, Pf growth 48h 9.3µM*, AMA1 RON2 block -4%, HCV inhibitor inconclusive and NS1 inh -3%.
Screening COC(=O)c1ccc2[nH]ccc2c1 returned Pf growth 96h inconclusive, SARS PLpro yeast 1%, Pf growth 48h -17%, AMA1 RON2 block -4%, HCV inhibitor -14% and NS1 inh 5%.
`CC1CCCCC1NC(=O)c1ccc(CSc2nc3ccncc3[nH]2)cc1` (stereo not drawn) gave Pf growth 96h 5.2µM*, SARS PLpro yeast -17%, Pf growth 48h inconclusive, AMA1 RON2 block -3%, HCV inhibitor inconclusive and NS1 inh 22%.
`C[N@+]1(CCC(=O)c2ccccc2)CC[C@H]2CC[C@H](C2)C1` gave NS1 inh 0%.
Screening O=C(Nc1cccc(-c2ccc(F)cc2)c1)C1CCCN(C(=O)c2cscn2)C1 (stereo not drawn) returned Pf growth 96h -14%, SARS PLpro yeast 1%, Pf growth 48h 3%, AMA1 RON2 block -7%, HCV inhibitor inconclusive and NS1 inh 0%.
`CC(OC(=O)CCc1cc(C(C)(C)C)c(O)c(C(C)(C)C)c1)C(=O)NC1CC1` (stereo not drawn) gave Pf growth 96h 0.66µM*, SARS PLpro yeast -3%, Pf growth 48h 0.47µM*, AMA1 RON2 block -10% and HCV inhibitor inconclusive.
O=C(NC(Cc1ccccc1)C(=O)O)C1CCN(S(=O)(=O)c2ccccc2C(F)(F)F)CC1 (stereo not drawn) was read as Pf growth 96h 64%, SARS PLpro yeast 1%, Pf growth 48h 32%, AMA1 RON2 block 2%, HCV inhibitor 9% and NS1 inh -3%.
Screening CCCCNC(=O)COC(=O)c1ccccc1F returned Pf growth 96h 9%, SARS PLpro yeast 0%, Pf growth 48h 2%, AMA1 RON2 block 5%, HCV inhibitor 9% and NS1 inh 0%.
For CCCCCCCCN1[C@@H](CC(=O)O)c2ccc(C(F)(F)F)cc2S1(=O)=O the results were AMA1 RON2 block -2% and HCV inhibitor 7%.
`O=S(=O)(NCC(c1ccc2c(c1)OCO2)N1CCOCC1)c1ccc(Cl)cc1` (stereo not drawn) gave Pf growth 96h 3%, SARS PLpro yeast -1%, Pf growth 48h -18%, AMA1 RON2 block 5% and HCV inhibitor 21%.
For CCn1c(SCC(=O)N(C(C)C)C(C)C)nnc1-c1cc2ccccc2cc1O the results were Pf growth 96h 84%, SARS PLpro yeast -2%, Pf growth 48h 1.9µM*, AMA1 RON2 block -14%, HCV inhibitor inconclusive and NS1 inh -2%.
`Cc1cccc[n+]1CC(=O)Nc1ccccc1` gave Pf growth 96h inconclusive, SARS PLpro yeast 1%, Pf growth 48h -14%, AMA1 RON2 block 3%, HCV inhibitor -1% and NS1 inh -3%.
Cc1sc2nc(-c3ccccn3)[nH]c(=O)c2c1-c1ccccc1 was read as Pf growth 96h inconclusive, SARS PLpro yeast -3%, Pf growth 48h 1.5µM*, AMA1 RON2 block 65% and HCV inhibitor 10µM*.
O=C(Nc1ccc([N+](=O)[O-])cc1Br)c1cc2ccccc2nc1Cl was read as Pf growth 96h 0.33µM*, SARS PLpro yeast 0%, Pf growth 48h 0.19µM*, AMA1 RON2 block -9%, HCV inhibitor -8% and NS1 inh -5%.
For Cc1ccccc1CCNC(=O)c1ccc(Cl)c(S(=O)(=O)N2CC(C)OC(C)C2)c1 (stereo not drawn) the results were Pf growth 96h 13µM*, SARS PLpro yeast -4%, Pf growth 48h 13µM*, AMA1 RON2 block -3%[11.6 µM] and HCV inhibitor 7.9µM*.
`CCC(C)(C)NC(=O)C(c1cccc(OC)c1OC)N(C(=O)CCC(=O)Nc1cc(C)on1)c1ccc2c(c1)OCCO2` (stereo not drawn) gave Pf growth 96h inconclusive, SARS PLpro yeast 0%, Pf growth 48h inconclusive, AMA1 RON2 block 5%, HCV inhibitor -7% and NS1 inh -5%.
`CCC1(CC)NC(=O)N(CC(=O)Nc2cccc3ccccc23)C1=O` gave SARS PLpro yeast 8%, AMA1 RON2 block -7% and HCV inhibitor 23%.
For COc1cc(/C=N/NC(=O)c2cccc(NC(=O)c3ccccc3)c2)ccc1O the results were Pf growth 96h 13%, SARS PLpro yeast 1%, Pf growth 48h -10%, AMA1 RON2 block 11%, HCV inhibitor 14% and NS1 inh -7%.
`CC[C@@]12C(=O)N(c3ccc(C)cc3)C(=O)N1[C@H](c1ccc(Br)cc1)[C@@H]1C(=O)N(C(C)(C)C)C(=O)[C@@H]12` gave Pf growth 96h inconclusive, SARS PLpro yeast 9%, Pf growth 48h inconclusive, AMA1 RON2 block 49%, HCV inhibitor -10% and NS1 inh 5%.
For CCCC(C(=O)Nc1ccc2c(C)cc(=O)oc2c1)c1ccccc1 (stereo not drawn) the results were Pf growth 96h inconclusive, SARS PLpro yeast -2%, Pf growth 48h 0%, AMA1 RON2 block -2%, HCV inhibitor -1% and NS1 inh -6%.
`CCS(=O)(=O)c1ncc(CO)n1CCc1ccccc1` gave Pf growth 96h inconclusive, SARS PLpro yeast -9%, Pf growth 48h 4%, AMA1 RON2 block 18%, HCV inhibitor -4% and NS1 inh 11%.
`Cc1c(C)n2c(SCC(=O)N3CCOCC3)nnc2[nH]c1=O` gave Pf growth 96h inconclusive, SARS PLpro yeast 6%, Pf growth 48h inconclusive, AMA1 RON2 block -8% and HCV inhibitor 3%.
For COc1ccc2cc(/C(C)=N/NC(=O)c3cc(-c4cccnc4)nc4ccccc34)ccc2c1 the results were Pf growth 96h inconclusive, SARS PLpro yeast -1%, Pf growth 48h -1%, AMA1 RON2 block 25%, HCV inhibitor inconclusive and NS1 inh 22%.
Screening CC(C)CCNC(=O)C(c1ccco1)N(Cc1ccccc1)C(=O)c1snc(C(N)=O)c1N (stereo not drawn) returned SARS PLpro yeast 1%, Pf growth 48h inconclusive, AMA1 RON2 block 9% and NS1 inh -1%.
Screening COc1ccc(Cl)cc1NC(=O)CN1CCN(Cc2ccccc2)CC1 returned Pf growth 96h 199%, SARS PLpro yeast 1%, Pf growth 48h -28%, AMA1 RON2 block -21%, HCV inhibitor -12% and NS1 inh -7%.
